Measurements published in PubChem BioAssay (NCATS).
Results filed as inconclusive are left out. A number with no mark means an inactive call. Active and inactive are the calls of the source. Calls come from the whole dose curve; as a rule, active = well fitted cell-killing curve with a large enough effect; inconclusive = small, poorly fitted or top-dose-only effect, or effect the other way; inactive = no such curve, though single readings can be large or run the other way.
Potency is the fitted concentration of half-maximal effect.

Experiment: Viability qHTS for spleen associated tyrosine kinase inhibitor (SYKi) drug resistant MV4-11 cells (AID 1963824); note: nearly all actives have a fitted effect of over 35% in size
Settings: SYKi-resistant MV4-11 viability, CellTiter-Glo, 72 h; series mostly up to 45 µM
Method in brief: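 SYK inhibitor-resistant MV4-11 AML cells, 500 per well, added to predispensed compounds and incubated 72 hr at 37 C, 5% CO2. Viability measured by CellTiter-Glo luminescence after 10 min at room temperature.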
In the case of CC[C@H](C)[C@H](NC(=O)[C@H](Cc1ccc(O)cc1)NC(=O)[C@@H](N)C(C)C)C(=O)N[C@@H](Cc1cnc[nH]1)C(=O)N1CCC[C@H]1C(=O)N[C@@H](Cc1ccccc1)C(=O)O, the viability, % of control is reported as 102% [at 4.97 µM].
C[C@H](N)C(=O)N[C@@H](Cc1ccc(O)cc1)C(=O)N1CCC[C@H]1C(=O)NCC(=O)N[C@@H](CCCCN)C(=O)N[C@@H](Cc1ccccc1)C(N)=O showed a viability, % of control of 89.8% [at 9.25 µM].
For CCCCNc1ncc(C(=O)NCc2ccc(-n3ccnc3)cc2)c(NC2CCC(O)CC2)n1 (stereo not given), the Potency was 0.259 µM (active).
For C[C@@H](CN1CCC(n2c(=O)[nH]c3cc(Cl)ccc32)CC1)NC(=O)c1ccc2ccccc2c1, the Potency was 11.6 µM (active).
In the case of CCc1cnn2c(NCc3ccc[n+]([O-])c3)cc(N3CCCCC3CCO)nc12 (stereo not given), the Potency is reported as 0.0065 µM (active).
For C/C=C(\C)C(=O)OC1C(C)C2(O)C3C=C(C)C(=O)C3CC(CO)=CC2C2C(C)(C)C12OC(C)=O (stereo not given), the Potency was “inactive”.
With OC[C@H]1O[C@@H](Oc2cc(O)cc(-c3cc4ccc(O)cc4o3)c2)[C@H](O)[C@@H](O)[C@@H]1O the Potency was 4.47 µM (active).
With O=C(O)Cc1cn([C@@H]2OC[C@@H](O[C@@H]3O[C@H](CO)[C@@H](O)[C@H](O)[C@H]3O)[C@H](O)[C@H]2O[C@@H]2O[C@H](CO)[C@@H](O)[C@H](O)[C@H]2O)c2ccccc12 the Potency was “inactive”.
With O=C(NO)c1cnc(N2CCN(S(=O)(=O)c3ccc4ccccc4c3)CC2)nc1 the Potency was “inactive”.
For C=CCCN1CCC2(CC1)CN(C(=O)c1c(F)cccc1F)c1ccc(Cl)cc12, the Potency was 10.3 µM (active).
